# PubChem BioAssay (NCATS)
# Inconclusive results are not listed. Entries that show only a call come without a potency. The source made the active and inactive calls. Unless noted, calls come from the whole dose curve; as a rule, active = well fitted curve in the direction sought with a large enough effect; inconclusive = small, poorly fitted or top-dose-only effect, or another doubt; inactive = no such curve, though single readings can be large; an effect the other way counts as inactive or inconclusive.
# Experiments:
# [1] = AP1 Signaling Pathway (AID 357; active = well fitted curve in either direction with a large enough effect, not every such curve was filed as active;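 note: ME-180 reporter cells stimulated with EGF at its EC50 level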); settings: ME-180 (cervical carcinoma) AP-1-bla reporter, EGF-induced, beta-lactamase ratio, 5 h; at 7.69 µM (top of the series) unless noted
# In short: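 AP-1-bla ME-180 cells, Opti-MEM + 0.5% dialyzed FBS, plated overnight 37 °C. Cpd titration + EC50 EGF, 5 h 37 °C. CCF4 2.5 h RT; ex 405, em 460/530 ratio → %activity, AC50.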
# [2] = molecular target: Cytochrome P450 1A2 (Homo sapiens) (UniProt P05177); assay: p450-cyp1a2 (AID 410; calls by dose curve; note: potency is the fitted concentration of half-maximal effect)
# In short: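 20nM CYP1A2, 100uM Luciferin-ME (=Km), 100mM KPO4; cpd 10 min RT; +NADPH regen, 60 min RT; stop/detect 20 min; luminescence. Normalized to furafylline 57 uM = full inhibition.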
# [3] = Stat Signaling Pathway (AID 446; active = well fitted curve in either direction with a large enough effect, not every such curve was filed as active;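 note: ME-180 cervical cancer cells given 40 pM IL-6 alongside compound; SIE-controlled beta-lactamase reporter measured as 460/530 nm FRET emission ratio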)
# In short: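 FRET read-out (405 nm excitation, 460/530 nm emission) of a beta-lactamase reporter under a STAT-inducible element in ME-180 cervical carcinoma cells. Cells with compound receive 40 pM IL-6 for 5 h. Values are normalised to AC90 stimulation and AC90 JAK-inhibitor controls.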
# [4] = molecular target: Glucocorticoid receptor (Homo sapiens) (UniProt P04150); assay: GR-GFP Redistribution (AID 450;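 active = compounds whose dose series gives a full or clear partial fitted curve of increased nuclear translocation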; note: potency is the fitted concentration of half-maximal effect); settings: U2OS GR-GFP nuclear translocation, laser cytometry, 2 h
# [5] = molecular target: Glucocorticoid receptor (Homo sapiens) (UniProt P04150); assay: GR-EFC Redistribution (AID 451; calls by dose curve; note: potency is the fitted concentration of half-maximal effect); settings: CHO-K1 GR-EFC translocation, beta-gal luminescence, 2 h
# In short: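 CHO-K1 cells stably expressing nuclear-localized β-gal enzyme acceptor and GR fused C-terminally to the enzyme donor fragment; ligand-driven nuclear translocation restores β-gal by complementation. Compounds titrated up to 46 uM final, 2 h at 37 °C; luminescence read.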
# [6] = molecular target: Mitogen-activated protein kinase 10 (Mus musculus) (UniProt Q61831); assay: JNK3 AlphaScreen Assay (AID 530; active = well fitted curve in either direction with a large enough effect, not every such curve was filed as active;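 note: kinase came from lysate of stimulated human HepG2 cells; signal reports phosphorylation of biotinylated GST-cJun 1-79 at Ser73 with 10 µM ATP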)
# In short: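 Biotinylated GST-cJun(1-79) served as substrate for JNK3 in HepG2 lysates stimulated with IL-1beta and TNF-alpha. ATP was 10 uM final, pH 7.6. Ser73 phosphorylation was quantified by AlphaScreen (680 nm excitation).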
# [7] = molecular target: Rap guanine nucleotide exchange factor 3 (Homo sapiens) (UniProt O95398); assay: Confirmatory qHTS for agonist of cAMP-regulated guanine nucleotide exchange factor 3 (EPAC1) (AID 1645881);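 note: EPAC1 catalysed release of BODIPY-GDP from Rap1B seen as fluorescence loss; nearly all actives have a fitted effect of over 75% in size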
# [8] = molecular target: Rap guanine nucleotide exchange factor 4 (Homo sapiens) (UniProt Q8WZA2); assay: Confirmatory qHTS for agonist of cAMP-regulated guanine nucleotide exchange factor 4 (EPAC2) (AID 1645884);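 note: nucleotide exchange releases bodipy-GDP from Rap1 and this lowers its fluorescence; nearly all actives have a fitted effect of over 65% in size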
# [9] = molecular target: Rap guanine nucleotide exchange factor 4 (Homo sapiens) (UniProt Q8WZA2); assay: Confirmatory qHTS for antagonist of cAMP-regulated guanine nucleotide exchange factor 4 (EPAC2) (AID 1645885); note: nearly all actives have a fitted effect of over 25% in size
# [10] = molecular target: Rap guanine nucleotide exchange factor 3 (Homo sapiens) (UniProt O95398); assay: Counterscreen qHTS for antagonist of cAMP-regulated guanine nucleotide exchange factor 3 (EPAC1) (AID 1645888);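 note: fluorescence loss as bound BODIPY-GDP is released from Rap1B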
# In short: (§1)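 Measured: fluorescence of BODIPY-GDP bound to Rap1B, which falls as exchange proceeds. Conditions include 50 uM competing GDP, 5 and 30 min reads, and a later cAMP challenge for antagonist detection.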
# [11] = molecular target: Rap guanine nucleotide exchange factor 3 (Homo sapiens) (UniProt O95398); assay: Counterscreen qHTS for agonist of cAMP-regulated guanine nucleotide exchange factor 3 (EPAC1) (AID 1645889); note: nearly all actives have a fitted effect of over 40% in size
# In short: as §1
# [12] = molecular target: Tumor susceptibility gene 101 protein (Homo sapiens) (UniProt Q99816); assay: qHTS Assay for Iinhibitors of HIV-1 Budding by Blocking the Interaction of PTAP/TSG101: Hit Validation (AID 651600); note: potency is the fitted concentration of half-maximal effect; nearly all actives have a fitted effect of over 70% in size
# In short: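 FITC-PTAP peptide (50 nM final) binding to Tsg101 binding domain (10 uM final) was measured by polarization after 20 min at r.t. with compounds, in 10 mM HEPES pH 7.5 buffer with 0.15 M NaCl and 0.01% Tween 20.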
# [13] = molecular target: 3',5'-cyclic-AMP phosphodiesterase 4B (Homo sapiens) (UniProt Q07343); assay: qHTS Assay for Inhibitors of PDE-IV (AID 607; active = well fitted activation curve with a large enough effect in the main read-out, with a control signal flat, not every such curve was filed as active)
# In short: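 Cell-based read-out of cAMP via a modified cyclic nucleotide-gated channel and membrane potential dye (535/590 nm) in HEK293 cells expressing PDE4 endogenously. Compounds tested up to 22.9 uM final; 100 uM RO 20-1724 reference.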
# [14] = molecular target: Cytochrome P450 3A4 (Homo sapiens) (UniProt P08684); assay: qHTS Assay for Activators of Cytochrome P450 3A4 (AID 885); note: nearly all actives have a fitted effect of over 65% in size
# In short: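 Luminescent readout of luciferin formed from 25 uM Luciferin-PPXE (KM level) by 20 nM CYP3A4 in 200 mM KPO4, with 60 min NADPH-driven reaction at room temperature after 10 min compound exposure. Ketoconazole (57 uM) defined 100% inhibition.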
# [15] = molecular target: Cytochrome P450 2C19 (Homo sapiens) (UniProt P33261); assay: qHTS Assay for Inhibitors and Substrates of Cytochrome P450 2C19 (AID 899); note: potency is the fitted concentration of half-maximal effect; nearly all actives have a fitted effect of over 60% in size
# In short: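 Human CYP2C19 (5nM) with Luciferin-H EGE at 10uM (its KM) in 50mM KPO4 was preincubated with compound for 10 min at 37C. NADPH regeneration started a 60 min 37C reaction. Luciferin was read by luminescence, normalized to 57uM ketoconazole.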
# [16] = Confirmation and Secondary Assay for Modulators of Hemoglobin Beta Chain Splicing at IVS2 654 locus (AID 910);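 note: per-well total GFP intensity by laser scanning cytometry after 2-day treatment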
# In short: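 HeLa cells stably carrying EGFP interrupted by mutant beta-globin IVS2-654 intron (CMV-driven) were treated with compound for 2 days at 37C; corrected splicing was scored as total peak GFP intensity per well (488 nm excitation, 500-520 nm emission).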
# [17] = Confirmation and Secondary Assay for Modulators of Hemoglobin Beta Chain Splicing at IVS2 705 locus (AID 930);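 note: HeLa cells stably expressing the EGFP-705 splicing reporter; GFP fluorescence per well restored by corrected splicing of the IVS2-705 intron in EGFP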
# In short: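 Splice-correction reporter: EGFP cDNA split by beta-globin intron 2 bearing the 705 mutation, stably in HeLa. Compound incubation 2 days, 37C; fluorescent objects 5-250 µm summed per well.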
# Chain of Rap guanine nucleotide exchange factor 4 (Homo sapiens) (Q8WZA2 whole entry, looked up): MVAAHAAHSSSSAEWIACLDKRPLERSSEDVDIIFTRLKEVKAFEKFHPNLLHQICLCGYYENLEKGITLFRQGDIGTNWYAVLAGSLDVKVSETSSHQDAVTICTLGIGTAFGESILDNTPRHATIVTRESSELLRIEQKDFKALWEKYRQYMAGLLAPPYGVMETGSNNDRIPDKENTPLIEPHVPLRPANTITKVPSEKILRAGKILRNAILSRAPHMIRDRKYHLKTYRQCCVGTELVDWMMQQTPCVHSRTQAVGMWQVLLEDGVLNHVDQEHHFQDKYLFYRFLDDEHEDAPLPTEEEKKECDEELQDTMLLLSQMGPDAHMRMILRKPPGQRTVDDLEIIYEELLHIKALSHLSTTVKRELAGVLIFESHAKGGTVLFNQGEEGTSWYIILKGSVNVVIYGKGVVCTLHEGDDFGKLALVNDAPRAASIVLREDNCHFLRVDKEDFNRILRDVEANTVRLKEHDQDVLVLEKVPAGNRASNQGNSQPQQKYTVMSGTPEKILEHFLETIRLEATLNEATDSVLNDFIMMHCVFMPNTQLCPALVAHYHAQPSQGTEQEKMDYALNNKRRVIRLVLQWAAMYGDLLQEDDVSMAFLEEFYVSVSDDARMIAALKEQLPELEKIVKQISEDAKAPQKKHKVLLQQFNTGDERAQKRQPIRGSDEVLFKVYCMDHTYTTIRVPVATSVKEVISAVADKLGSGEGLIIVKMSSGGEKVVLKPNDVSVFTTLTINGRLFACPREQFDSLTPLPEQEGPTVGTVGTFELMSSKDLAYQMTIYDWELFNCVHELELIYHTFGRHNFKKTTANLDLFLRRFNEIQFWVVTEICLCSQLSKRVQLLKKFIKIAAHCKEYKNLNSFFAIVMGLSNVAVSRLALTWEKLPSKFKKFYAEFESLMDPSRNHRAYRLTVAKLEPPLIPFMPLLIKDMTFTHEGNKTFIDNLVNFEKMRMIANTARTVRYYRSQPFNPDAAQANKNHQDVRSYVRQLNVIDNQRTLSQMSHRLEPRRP
# Chain of Rap guanine nucleotide exchange factor 3 (Homo sapiens) (O95398 whole entry, looked up): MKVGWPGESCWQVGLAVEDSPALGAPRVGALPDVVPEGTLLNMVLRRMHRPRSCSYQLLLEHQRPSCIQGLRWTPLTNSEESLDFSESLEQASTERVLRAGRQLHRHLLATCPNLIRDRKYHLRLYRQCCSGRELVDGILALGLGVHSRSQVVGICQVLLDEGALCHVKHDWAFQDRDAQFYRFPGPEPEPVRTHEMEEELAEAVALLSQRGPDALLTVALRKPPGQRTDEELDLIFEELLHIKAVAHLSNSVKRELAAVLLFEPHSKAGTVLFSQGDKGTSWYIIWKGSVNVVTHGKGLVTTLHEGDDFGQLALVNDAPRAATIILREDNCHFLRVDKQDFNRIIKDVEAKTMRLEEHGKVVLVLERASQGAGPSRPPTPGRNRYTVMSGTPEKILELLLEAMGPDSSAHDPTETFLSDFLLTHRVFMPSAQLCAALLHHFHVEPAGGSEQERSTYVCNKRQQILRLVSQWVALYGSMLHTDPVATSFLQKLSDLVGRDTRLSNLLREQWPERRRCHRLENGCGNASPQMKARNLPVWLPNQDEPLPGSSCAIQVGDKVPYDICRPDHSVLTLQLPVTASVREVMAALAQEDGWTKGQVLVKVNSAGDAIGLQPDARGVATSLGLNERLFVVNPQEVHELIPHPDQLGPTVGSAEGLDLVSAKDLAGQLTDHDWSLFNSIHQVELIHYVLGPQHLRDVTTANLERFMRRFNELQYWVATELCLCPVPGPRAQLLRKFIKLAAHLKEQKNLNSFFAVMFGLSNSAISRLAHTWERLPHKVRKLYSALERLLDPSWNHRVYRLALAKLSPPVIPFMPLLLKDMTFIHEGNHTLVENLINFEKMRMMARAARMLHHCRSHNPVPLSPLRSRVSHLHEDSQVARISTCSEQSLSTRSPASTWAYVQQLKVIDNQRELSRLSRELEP
# Chain of Glucocorticoid receptor (Homo sapiens) (P04150 whole entry, looked up, the tested form may be a part): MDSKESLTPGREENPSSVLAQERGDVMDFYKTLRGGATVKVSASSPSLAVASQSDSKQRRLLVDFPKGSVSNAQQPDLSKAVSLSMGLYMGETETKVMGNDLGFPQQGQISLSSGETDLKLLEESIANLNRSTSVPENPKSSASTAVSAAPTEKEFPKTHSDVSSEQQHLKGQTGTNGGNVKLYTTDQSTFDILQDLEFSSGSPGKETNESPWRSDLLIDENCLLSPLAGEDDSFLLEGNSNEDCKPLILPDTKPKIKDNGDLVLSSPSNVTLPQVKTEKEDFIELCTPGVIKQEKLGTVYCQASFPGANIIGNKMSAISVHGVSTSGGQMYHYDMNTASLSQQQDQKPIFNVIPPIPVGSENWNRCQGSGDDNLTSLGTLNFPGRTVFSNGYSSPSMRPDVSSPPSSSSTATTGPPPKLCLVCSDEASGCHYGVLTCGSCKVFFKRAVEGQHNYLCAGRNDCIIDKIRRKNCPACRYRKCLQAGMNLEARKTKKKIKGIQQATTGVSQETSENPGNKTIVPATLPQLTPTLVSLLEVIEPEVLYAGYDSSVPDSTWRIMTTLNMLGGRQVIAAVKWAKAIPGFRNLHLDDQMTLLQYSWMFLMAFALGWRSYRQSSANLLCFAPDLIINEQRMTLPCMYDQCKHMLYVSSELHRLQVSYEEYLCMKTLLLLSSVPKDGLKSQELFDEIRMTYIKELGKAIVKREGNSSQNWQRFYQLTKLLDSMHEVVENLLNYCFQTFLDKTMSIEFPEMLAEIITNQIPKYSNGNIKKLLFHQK
# Chain of Cytochrome P450 3A4 (Homo sapiens) (P08684 whole entry, looked up): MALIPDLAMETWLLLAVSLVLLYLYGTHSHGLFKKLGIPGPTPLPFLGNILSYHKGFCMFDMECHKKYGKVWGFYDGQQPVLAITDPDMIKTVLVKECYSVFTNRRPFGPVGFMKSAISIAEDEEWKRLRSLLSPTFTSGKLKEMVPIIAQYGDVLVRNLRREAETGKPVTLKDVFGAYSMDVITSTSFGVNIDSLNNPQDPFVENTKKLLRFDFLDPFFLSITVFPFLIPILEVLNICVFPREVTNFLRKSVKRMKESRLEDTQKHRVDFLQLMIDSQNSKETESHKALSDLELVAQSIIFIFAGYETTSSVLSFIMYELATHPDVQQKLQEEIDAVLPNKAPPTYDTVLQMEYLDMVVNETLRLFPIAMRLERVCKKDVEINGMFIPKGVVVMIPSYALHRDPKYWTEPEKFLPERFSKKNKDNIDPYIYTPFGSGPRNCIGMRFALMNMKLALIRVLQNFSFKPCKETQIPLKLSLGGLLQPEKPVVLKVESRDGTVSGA
# Chain of Cytochrome P450 1A2 (Homo sapiens) (P05177 whole entry, looked up): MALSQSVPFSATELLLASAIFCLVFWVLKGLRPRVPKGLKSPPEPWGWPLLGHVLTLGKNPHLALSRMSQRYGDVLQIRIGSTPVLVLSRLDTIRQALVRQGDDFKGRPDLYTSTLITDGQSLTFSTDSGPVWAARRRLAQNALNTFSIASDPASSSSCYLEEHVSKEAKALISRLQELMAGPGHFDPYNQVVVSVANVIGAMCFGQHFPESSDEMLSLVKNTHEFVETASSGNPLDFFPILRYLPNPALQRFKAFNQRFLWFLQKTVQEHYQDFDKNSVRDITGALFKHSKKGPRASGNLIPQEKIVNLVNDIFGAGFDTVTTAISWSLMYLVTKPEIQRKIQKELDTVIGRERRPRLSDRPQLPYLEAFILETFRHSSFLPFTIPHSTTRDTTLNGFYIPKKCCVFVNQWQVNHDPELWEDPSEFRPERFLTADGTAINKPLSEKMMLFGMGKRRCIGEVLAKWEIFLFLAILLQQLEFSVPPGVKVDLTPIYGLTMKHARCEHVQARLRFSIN
# Chain of Cytochrome P450 2C19 (Homo sapiens) (P33261 whole entry, looked up): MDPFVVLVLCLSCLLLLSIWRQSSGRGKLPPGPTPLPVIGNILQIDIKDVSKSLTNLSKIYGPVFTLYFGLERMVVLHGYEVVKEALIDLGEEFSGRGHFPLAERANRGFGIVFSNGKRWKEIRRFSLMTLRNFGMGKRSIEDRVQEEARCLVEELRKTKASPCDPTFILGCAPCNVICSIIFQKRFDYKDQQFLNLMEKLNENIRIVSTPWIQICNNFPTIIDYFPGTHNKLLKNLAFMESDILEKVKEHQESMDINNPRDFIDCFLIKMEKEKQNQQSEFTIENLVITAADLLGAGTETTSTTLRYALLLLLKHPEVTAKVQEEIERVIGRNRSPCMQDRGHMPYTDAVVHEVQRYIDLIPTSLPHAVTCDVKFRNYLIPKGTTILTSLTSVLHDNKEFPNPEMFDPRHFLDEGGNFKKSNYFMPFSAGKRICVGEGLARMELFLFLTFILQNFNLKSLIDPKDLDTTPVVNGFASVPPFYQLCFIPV
# Chain of Tumor susceptibility gene 101 protein (Homo sapiens) (Q99816 whole entry, looked up, the tested form may be a part): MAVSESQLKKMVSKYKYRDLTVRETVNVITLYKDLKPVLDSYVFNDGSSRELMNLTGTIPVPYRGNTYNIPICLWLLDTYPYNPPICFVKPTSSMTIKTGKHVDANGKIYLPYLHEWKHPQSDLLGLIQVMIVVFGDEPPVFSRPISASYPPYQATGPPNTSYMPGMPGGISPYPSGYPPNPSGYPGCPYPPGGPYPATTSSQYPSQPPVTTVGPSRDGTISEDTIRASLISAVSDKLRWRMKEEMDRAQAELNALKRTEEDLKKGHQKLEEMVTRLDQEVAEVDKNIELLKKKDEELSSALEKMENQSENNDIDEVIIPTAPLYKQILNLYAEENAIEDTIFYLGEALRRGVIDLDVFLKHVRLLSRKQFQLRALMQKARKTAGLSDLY
smiles,measurement,setting,value
CCOc1ccc2nc3cc(N=Nc4ccc(N)nc4N)ccc3c(N)c2c1,"activity change, negative = inhibition",[1],4.95% (inactive)
same,Potency,[2],0.794 µM (active)
same,outcome,[3],inactive
same,Potency,[4],> 46 µM (inactive)
same,Potency,[5],> 9.22 µM (inactive)
same,"activity change, negative = inhibition",[6],-7.05% [at 11.4 µM] (inactive)
same,Potency,[7],inactive
same,activation,[8],"2.08% [at 17.1 µM, percent relative to cAMP agonist control] (inactive)"
same,Potency,[9],inactive
Cc1ccc(CN(Cc2ccco2)C(=O)c2ccccc2Br)o1,Potency,[7],inactive
same,Potency,[8],inactive
same,Potency,[10],inactive
CCCCCC(=O)N1c2ccccc2C(C)(c2ccccc2)CC1(C)C (stereo not drawn),Potency,[7],inactive
same,Potency,[8],inactive
same,Potency,[9],inactive
same,Potency,[11],inactive
O=C(CN1C(=O)c2ccccc2C1=O)Nc1cc([N+](=O)[O-])ccc1O,Potency,[7],inactive
same,Potency,[8],inactive
same,Potency,[10],inactive
Cc1oc2ccc(O)c(CN3CCCCC3)c2c1C(=O)Nc1cccc(C(F)(F)F)c1,Potency,[7],inactive
same,Potency,[8],inactive
same,Potency,[10],inactive
C=CCn1c(=O)/c(=C/c2ccc(C)o2)s/c1=C(/C#N)C(=O)c1ccccc1,Potency,[12],18.3 µM (active)
same,Potency,[7],inactive
same,activation,[8],"3.1% [at 17.1 µM, percent relative to cAMP agonist control] (inactive)"
same,Potency,[9],inactive
same,activation,[11],34.7% [at 30.8 µM] (inactive)
Nc1nc(N)c(-c2cccc(C(F)(F)F)c2)c(Cc2cccc(C(F)(F)F)c2)n1,"activity change, negative = inhibition",[1],11.9% (inactive)
same,outcome,[3],inactive
same,Potency,[4],> 46 µM (inactive)
same,Potency,[5],> 9.22 µM (inactive)
same,"activity change, negative = inhibition",[6],3.36% [at 11.4 µM] (inactive)
same,Potency,[13],inactive
same,"activity change, positive = activation",[14],-31.2% [at 11.4 µM] (inactive)
same,Potency,[15],2.51 µM (active)
same,Potency,[7],inactive
same,Potency,[8],inactive
same,Potency,[9],inactive
same,Potency,[11],inactive
CC(C)=CCc1c(O)ccc2c1OC(c1ccc(O)c(O)c1)CC2=O (stereo not drawn),Potency,[7],inactive
same,Potency,[8],inactive
same,Potency,[10],inactive
COc1ccc(CCN2C(=O)CSC2=Nc2ccc(C(C)C)cc2)cc1OC,Potency,[7],inactive
same,Potency,[8],inactive
same,Potency,[10],inactive
CCc1noc(C)c1C(=O)Nc1nc2c(C)cc(C)cc2s1,Potency,[7],inactive
same,Potency,[8],inactive
same,Potency,[10],inactive
CC(C)CNC(=O)C1Nc2ccc(OC(F)(F)F)cc2C2C=CCC12 (stereo not drawn),Potency,[7],inactive
same,Potency,[8],inactive
same,Potency,[10],inactive
CCCCC[C@@H](C)N1C[C@H](COCc2ccccc2)Oc2cc(N3CC[C@@H](O)C3)ccc2S1(=O)=O,Potency,[7],inactive
same,Potency,[8],inactive
same,Potency,[9],inactive
same,Potency,[11],inactive
O=C(O)c1cc(NN=Nc2cccc([N+](=O)[O-])c2)cc([N+](=O)[O-])c1,Potency,[7],inactive
same,activation,[8],"1.11% [at 17.1 µM, percent relative to cAMP agonist control] (inactive)"
same,Potency,[9],inactive
same,activation,[11],8.61% [at 30.8 µM] (inactive)
COc1ccc(C)cc1NC(=O)c1ccc2c(SCC(=O)O)c3c(nc2c1)CCCC3,Potency,[7],inactive
same,Potency,[8],inactive
same,Potency,[10],inactive
CC(C)=CCc1c2c(c3occ(-c4ccc(O)cc4)c(=O)c3c1O)C=CC(C)(C)O2,outcome,[14],inactive
same,Potency,[16],inactive
same,Potency,[17],inactive
same,Potency,[7],inactive
same,Potency,[8],inactive
same,Potency,[9],inactive
C[n+]1cccc2c(Br)ccc([O-])c21,Potency,[7],inactive
same,Potency,[8],inactive
same,Potency,[10],inactive
CCCC(=O)NC(c1ccc(C)cc1)c1ccc2cccnc2c1O (stereo not drawn),Potency,[7],inactive
same,activation,[8],"0% [at 17.1 µM, percent relative to cAMP agonist control] (inactive)"
same,Potency,[9],inactive
same,activation,[11],7.43% [at 30.8 µM] (inactive)
Cc1ccc(NS(=O)(=O)c2cccc(C(=O)OCC(=O)NCc3ccco3)c2)cc1,Potency,[7],inactive
same,Potency,[8],inactive
same,Potency,[9],inactive
same,Potency,[11],inactive
CNC(=O)c1ccc(Nc2nnc(-c3ccc(O)cc3)c3ccccc23)cc1,Potency,[7],inactive
same,Potency,[8],inactive
same,Potency,[9],inactive
same,Potency,[11],inactive
